From PubChem BioAssay (Tox21)
Records with an inconclusive call do not appear. The source made the active and inactive calls. Unless noted, calls follow the shape of the dose curve; as a rule, active = well fitted curve in the direction sought with a large enough effect in the repeat runs; inconclusive = weak or mixed curves; inactive = no such curve, though single readings can be large; an effect the other way counts as inactive or inconclusive.

Columns and labels:
[1] = qHTS assay for small molecule agonists of the p53 signaling pathway (AID 651631; calls by dose curve; also: nearly all actives have a fitted effect of over 15% in size)
In short: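 Fluorescence intensity from cleaved LiveBLAzer B/G substrate (2 h, room temperature) served as the signal. Beforehand, HCT-116 reporter cells bearing p53 response elements were treated 16 h at 37 °C with DMSO-dissolved compounds.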

[2] = qHTS assay for small molecules that induce genotoxicity in human embryonic kidney cells expressing luciferase-tagged ATAD5 (AID 651632); also: nearly all actives have a fitted effect of over 15% in size
In short: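 Quantitative HTS in HEK293T expressing luciferase-tagged ATAD5, whose levels rise upon DNA damage. Exposure ran 16 hr at 37C and 5% CO2, with luminescence read 30 min after Amplite addition at room temperature.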

[3] = qHTS assay for small molecule agonists of the p53 signaling pathway - cell viability (AID 651633; calls by dose curve;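 also: p53RE-bla HCT reporter cells with a stable beta-lactamase p53 reporter; series mostly up to about 83 µM; nearly all actives have a fitted effect of over 30% in size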)
In short: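 p53RE-bla cells were treated with compound for 16 hours at 37 C. Cytotoxicity was then measured as CellTiter-Glo luminescence after 30 min at room temperature.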

[4] = qHTS assay for small molecules that induce genotoxicity in human embryonic kidney cells expressing luciferase-tagged ATAD5 - cell viability (AID 651634; calls by dose curve; also: nearly all actives have a fitted effect of over 25% in size)
In short: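 After 15.5 hr incubation with compound at 37C, 5% CO2, HEK293T ATAD5-luciferase cells received CellTiter-Fluor reagent; fluorescence intensity was quantified following 30 min at 37C.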

[5] = qHTS assay for small molecule disruptors of the mitochondrial membrane potential - cell viability (AID 720634; calls by dose curve;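 also: human HepG2 liver cancer cells; series mostly up to about 83 µM; nearly all actives have a fitted effect of over 20% in size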)
In short: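 ATP-based luminescent viability readout (CellTiter-Glo, 30 min, room temperature) in HepG2 cells multiplexed with the m-MPI membrane potential dye; compound exposure lasted 1 hr at 37 C.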

[6] = qHTS assay to test for compound auto fluorescence at 535 nm (green) in HepG2 cells (AID 720675)
[7] = qHTS assay to test for compound auto fluorescence at 460 nm (blue) in HEK293 cells (AID 720678)
In short: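 After cell attachment (4-5 hr, 37C), compounds were pinned onto HEK293 monolayers in 10% dialyzed FBS medium. The blue channel (405/460 nm) was read following overnight culture. Equivalency was calculated against triamterene.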

[8] = qHTS assay to test for compound auto fluorescence at 590 nm (red) in HEK293 cells (AID 720679)
In short: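 Plates of HEK293 cells (10% dialyzed FBS) are treated with 23 nL compound or DMSO vehicle after a 4-5 hr attachment period, incubated overnight at 37C, and read for red fluorescence at 540/590nm.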

[9] = qHTS assay to test for compound auto fluorescence at 460 nm (blue) in HEK293 cell free culture (AID 720681)
In short: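 Compounds were added to cell-free DMEM with 10% FBS and fluorescence read directly. The blue channel used 405 nm excitation and 460 nm emission, with triamterene as the reference fluorophore.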

[10] = qHTS assay to test for compound auto fluorescence at 535 nm (green) in HEK293 cell free culture (AID 720682)
In short: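 Intrinsic compound fluorescence is measured in culture medium containing 10% FBS, with excitation at 485 nm and detection at 535 nm, referenced to fluorescein.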

[11] = qHTS assay to test for compound auto fluorescence at 590 nm (red) in HEK293 cell free culture (AID 720683)
In short: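 Cell-free wells of DMEM with 10% FBS received compound, and intrinsic fluorescence was read at excitation/emission 540/590 nm. Values expressed as equivalence to Rose Bengal sodium.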

[12] = qHTS assay to test for compound auto fluorescence at 590 nm (red) in HepG2 cell free culture (AID 720684)
In short: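 Auto fluorescence equivalency versus Rose Bengal sodium, red channel Ex/Em 540/590 nm; compounds in cell-free MEM/10% FBS; DMSO vehicle control.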

[13] = qHTS assay to test for compound auto fluorescence at 535 nm (green) in HepG2 cell free culture (AID 720686)
[14] = qHTS assay to test for compound auto fluorescence at 460 nm (blue) in HepG2 cells (AID 720687)
In short: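 HepG2 cells in MEM with 10% FBS, attached overnight at 37 C, were exposed to compound or DMSO for 1 hr at 37 C, 5% CO2. Blue fluorescence was read at 405/460 nm, with triamterene as reference fluorophore.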

[15] = molecular target: Glucocorticoid receptor (Homo sapiens) (UniProt P04150); assay: qHTS assay to identify small molecule antagonists of the glucocorticoid receptor (GR) signaling pathway (AID 720692; active = well fitted inhibition curve with a large enough effect in the signal ratio in the repeat runs, not every such curve was filed as active; the % refers to the signal ratio)
Sequence of Glucocorticoid receptor (Homo sapiens) (P04150 whole entry, looked up): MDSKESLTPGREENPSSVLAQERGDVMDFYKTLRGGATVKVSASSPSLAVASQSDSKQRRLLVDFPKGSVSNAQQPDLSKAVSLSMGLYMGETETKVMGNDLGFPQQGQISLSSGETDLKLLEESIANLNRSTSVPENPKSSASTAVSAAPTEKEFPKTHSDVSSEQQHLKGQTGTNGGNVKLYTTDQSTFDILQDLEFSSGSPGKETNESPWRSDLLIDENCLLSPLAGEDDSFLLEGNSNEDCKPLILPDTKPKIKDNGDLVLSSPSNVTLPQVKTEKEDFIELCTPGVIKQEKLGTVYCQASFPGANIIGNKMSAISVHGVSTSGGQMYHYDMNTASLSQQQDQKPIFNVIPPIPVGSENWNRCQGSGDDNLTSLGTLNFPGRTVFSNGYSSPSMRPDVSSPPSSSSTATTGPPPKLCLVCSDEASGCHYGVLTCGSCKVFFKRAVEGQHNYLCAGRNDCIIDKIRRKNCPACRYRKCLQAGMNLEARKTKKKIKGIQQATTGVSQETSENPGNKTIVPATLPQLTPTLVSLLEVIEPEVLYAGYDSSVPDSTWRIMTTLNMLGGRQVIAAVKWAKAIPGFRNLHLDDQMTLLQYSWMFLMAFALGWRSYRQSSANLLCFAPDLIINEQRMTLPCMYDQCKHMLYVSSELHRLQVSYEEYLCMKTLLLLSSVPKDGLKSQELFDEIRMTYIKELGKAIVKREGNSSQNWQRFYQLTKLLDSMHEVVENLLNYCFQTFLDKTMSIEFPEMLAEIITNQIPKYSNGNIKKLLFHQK
In short: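 Quantitative HTS in antagonist format: HeLa cells expressing endogenous GR and a stably integrated GRE-bla reporter, stimulated with 5 nM dexamethasone (final) alongside test compounds for 18 h.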

[16] = qHTS assay to test for compound auto fluorescence at 590 nm (red) in HepG2 cells (AID 720674)
In short: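 Fluorescence at 590 nm emission following 540 nm excitation was recorded from HepG2 wells one hour after compound transfer, with DMSO-only wells as vehicle and Rose Bengal sodium equivalency as the scale.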

[17] = qHTS assay to test for compound auto fluorescence at 460 nm (blue) in HepG2 cell free culture (AID 720685)
In short: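 Cell-free plates of MEM plus 10% FBS received 23 nL compound or DMSO vehicle; blue-channel (405/460 nm) intensity scored against triamterene as reference fluorophore.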

[18] = molecular target: Glucocorticoid receptor (Homo sapiens) (UniProt P04150); assay: qHTS assay to identify small molecule agonists of the glucocorticoid receptor (GR) signaling pathway (AID 720691; active = well fitted activation curve with a large enough effect in the signal ratio in the repeat runs, not every such curve was filed as active; the % refers to the signal ratio)
In short: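 Cells: GR-bla HeLa, endogenous GR with stably integrated GRE-beta-lactamase reporter. Treatment 18 h, 37 C, compounds delivered in DMSO. Detection via LiveBLAzer B/G FRET substrate, 2 h RT, fluorescence intensity.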

[19] = qHTS assay to test for compound auto fluorescence at 535 nm (green) in HEK293 cells (AID 720680)

Measured: Potency

CC1=CC[C@@]23C[C@@H]1C(C)(C)[C@@H]2CC[C@H]3C
inactive: [1] | [2] | [3] | [4] | [5] | [6] | [7] | [8] | [9] | [10] | [11] | [12] | [13] | [14] | [15]

CN=C(N)NC(=O)Nc1c(C)cccc1C
inactive: [1] | [2] | [3] | [4] | [5] | [16] | [6] | [7] | [9] | [10] | [11] | [12] | [17] | [13] | [14] | [18] | [15]

CC(C)COC(=O)COc1cc(Cl)c(Cl)cc1Cl
inactive: [1] | [2] | [3] | [4] | [5] | [16] | [6] | [8] | [19] | [9] | [10] | [11] | [12] | [17] | [13] | [14] | [18]

CC(=O)OCC(C)C
inactive: [1] | [2] | [3] | [4] | [5] | [16] | [7] | [19] | [9] | [10] | [11] | [12] | [17] | [13] | [15]

Nc1ccc(S(=O)(=O)NCc2ccccc2)cc1
inactive: [1] | [2] | [3] | [4] | [5] | [16] | [19] | [9] | [10] | [11] | [12] | [14] | [18] | [15]

COc1ccc(-c2cc(C(F)F)nn2-c2ccc(S(N)(=O)=O)cc2)cc1F
inactive: [1] | [2] | [3] | [4] | [5] | [6] | [7] | [19] | [9] | [10] | [11] | [12] | [17] | [13] | [14]

O=C(O)CCCc1c[nH]c2ccccc12
inactive: [1] | [2] | [3] | [4] | [5] | [16] | [7] | [8] | [19] | [9] | [10] | [11] | [12] | [17] | [13] | [14] | [15]

C[C@@H]1C[C@H]2[C@@H]3CCC4=CC(=O)C=C[C@]4(C)[C@@]3(F)[C@@H](O)C[C@]2(C)[C@@]1(O)C(=O)COP(=O)(O)O
inactive: [1] | [2] | [3] | [4] | [5] | [6] | [7] | [19] | [9] | [10] | [11] | [12] | [17] | [13] | [14]

O=C(C(=O)c1ccco1)c1ccco1
inactive: [1] | [2] | [3] | [4] | [5] | [16] | [6] | [8] | [19] | [9] | [10] | [11] | [12] | [14] | [18] | [15]

CCCCCCC(O)CCOC(C)=O (configuration not stated)
inactive: [1] | [2] | [3] | [4] | [5] | [6] | [7] | [8] | [19] | [9] | [10] | [11] | [12] | [17] | [14]

FC(F)(F)C(F)(F)C(F)(F)C(F)(F)CCI
inactive: [1] | [2] | [3] | [4] | [5] | [16] | [8] | [19] | [9] | [10] | [11] | [12] | [13] | [14] | [15]

Cc1cccc2sc(N)nc12
inactive: [1] | [2] | [3] | [4] | [5] | [16] | [7] | [8] | [19] | [9] | [10] | [11] | [12] | [17] | [13] | [14] | [18] | [15]

O=c1[nH][nH]c(=O)c2cc([N+](=O)[O-])ccc12
inactive: [1] | [2] | [3] | [4] | [5] | [16] | [6] | [8] | [19] | [9] | [10] | [11] | [12] | [17] | [13] | [14] | [18] | [15]

CC(=O)Oc1cccc(O)c1
inactive: [1] | [2] | [3] | [4] | [5] | [16] | [6] | [19] | [9] | [10] | [11] | [12] | [17] | [13] | [14]

Nc1ccc(NC(=O)c2ccc(N)cc2)cc1
inactive: [1] | [2] | [3] | [4] | [5] | [16] | [8] | [9] | [10] | [11] | [12] | [17] | [13] | [14]

CC1C(C)(C)C2=C(C(=O)CCC2)C1(C)C (configuration not stated)
inactive: [1] | [2] | [3] | [4] | [5] | [16] | [7] | [8] | [9] | [10] | [11] | [12] | [17] | [13] | [14] | [15]
